This is an account of results in PubChem BioAssay (EPA / NIEHS).

Some structures have more than one record in an assay (separate samples or runs), and their calls can disagree. Calls of active or inactive are those of the source. How the source made its calls: active means hit-call score of the fitted dose curve at least 0.9, where 1 is the maximum; inactive means score below 0.9.

This assay in a line: CCTE_Shafer_MEA_acute_cross_correlation_area: CCTE's Neural Acute Assay for Area of Cross Correlation, Shafer Lab (AID 2284024).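 Further: curves fitted for loss of cross-correlation area so actives lower synchrony.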 The protocol: CCTE_Shafer_MEA_acute assay is conducted using Axion Biosystems 48 well microelectrode array (MEA) plates and Maestro recording system. Each well of the MEA plate contains a grid of 16 microelectrodes embedded in the culture surface. Electrically active cells, such as neurons, can be cultured over the electrodes, and electrical activity in these cells can be recorded extracellularly. The spontaneous firing of neurons is captured from each electrode on a microsecond timescale providing both temporally and spatially precise data. […] The CCTE_Shafer_MEA_acute assay uses primary cultures of rat cortical neurons. As these cultures mature over time, neural networks develop functional activity and form cohesive networks in which electrical activity can be highly coordinated. Baseline 40-minute recordings are made on days post-plating 13 or 15, followed by a secondary 40-minute recording after chemical exposure.CCTE_Shafer_MEA_acute_cross_correlation_area is a component of the CCTE_Shafer_MEA_acute assay. It measures the area under the well-wide pooled inter-electrode cross-correlation of action potential firing (not normalized to auto-correlations) within a window centered around 0 for the phase lag during a recording in a microelectrode array (MEA) using Axion Biosystems Maestro 768 channel amplifier with the AxIS adaptive spike detector. The recordings before and after chemical treatment are used to calculate a percent change in the cross correlation area in each well.Data from the assay component CCTE_Shafer_MEA_acute_cross_correlation_area was analyzed into 1 assay endpoint. This assay endpoint, CCTE_Shafer_MEA_acute_cross_correlation_area, was analyzed in the negative analysis fitting direction relative to DMSO as the negative control and baseline of activity. Using a type of functional reporter, gain or loss-of-signal activity can be used to understand electrical activity.
Spontaneous activity in the cortical cultures was recorded using an Axion Biosystems Maestro 768 channel amplifier and Axion Integrated Studios (AxIS) v1.8 (or later) software. The amplifier recorded from all channels simultaneously (gain = 1200 x; sampling rate = 12.5 kHz/channel): raw signals were filtered with a Butterworth band-pass filter (300-5000 Hz), which filters out slower local field potentials leaving only fast potentials, i.e., "spikes", arising from extracellular currents associated with action potentials (Pine 2006; Wheeler and Nam 2011). On-line spike detection of filtered signals was conducted with the AxIS adaptive spike detector, using a threshold of 8x the root mean squared (rms) noise on each channel. Any electrodes with rms noise levels greater than 5 uV were grounded (e.g., no data were recorded). Once grounded, an electrode was grounded for the duration of the experiment. All recordings were conducted at 37 C. Wells were deemed usable if on the day of the exposure >/= 10 electrodes were active (defined as >/= 5 spikes/min). On DIV 13 or 15, a minimum of three wells from one cortical culture preparation were treated with each compound (0.03-40 uM). Prior to recording baseline activity, each mwMEA plate was placed in the Maestro at 37 C and allowed to sit for 20 min while firing rates stabilized. Baseline activity (40 min) was recorded before the addition of each compound. An additional 40 min of spontaneous activity was recorded in the presence of each compound. Changes in network parameters relative to baseline were assessed following compound treatment.
`CCC(C)(CC)c1cc(NC(=O)c2c(OC)cccc2OC)on1`: the call was inactive.

For `ClC(Cl)=C(c1ccc(Cl)cc1)c1ccc(Cl)cc1`, the compound was classed as inactive.

As for `ClC1=C(Cl)[C@]2(Cl)[C@@H]3[C@@H](Cl)[C@H]4O[C@H]4[C@@H]3C1(Cl)C2(Cl)Cl`, the AC50 is 118 nM (active).

`CO/C=C(/C(=O)OC)c1ccccc1COc1cccc(C(F)(F)F)n1`: the AC50 was 313 nM (active).

On to `ClC1=C(Cl)[C@]2(Cl)[C@@H]3[C@H]4C[C@H]([C@@H]5O[C@H]45)[C@@H]3[C@@]1(Cl)C2(Cl)Cl`, for which the AC50 was 11.9 nM (active).

On to `CC(c1ccc(O)cc1)(c1ccc(O)cc1)c1ccc(O)cc1`, for which the call was inactive.

For `CC(C)C(=O)OCC(C)(C)C(OC(=O)C(C)C)C(C)C` (configuration not stated), the outcome was inactive.

Regarding `CCCCCCCCCc1ccc(O)cc1`, the result was inactive.

Consider `COS(=O)(=O)OC`, for which the compound was called inactive.

Regarding `CCCCCCCCCC[N+](C)(C)CCCCCCCCCC`, the call was inactive.

As to `CCC(C)c1cc([N+](=O)[O-])cc([N+](=O)[O-])c1O` (configuration not stated), the compound was classed as inactive.

Turning to `CCSC(=O)N(CC)C1CCCCC1`, the compound was called inactive.

For `Nc1ccc(-c2ccc(N)cc2)cc1`, the result was inactive.

For the compound `O=C(O)C(F)(F)C(F)(F)C(F)(F)C(F)(F)C(F)(F)F`, the compound was called inactive.

Turning to `O=C(N[C@H]1CN2CCC1CC2)c1cc2ccoc2cn1`, the result was inactive.

For `ClC1=C(Cl)[C@]2(Cl)[C@@H]3[C@@H]4C[C@@H]([C@H]5O[C@@H]45)[C@@H]3[C@@]1(Cl)C2(Cl)Cl`, the AC50 was 318 nM (active).

For `Oc1ccc(C(c2ccc(O)cc2)(C(F)(F)F)C(F)(F)F)cc1`, the outcome was inactive.

In the case of `CCC(C)(c1ccc(O)cc1)c1ccc(O)cc1`, the result was inactive.

With `Clc1ccc(C(Cl)(Cl)Cl)cc1`, the compound was classed as inactive.

For the compound `c1ccc(-c2ccccc2)cc1`, the outcome was inactive.

In the case of `O=C(NC(=O)c1c(F)cccc1F)Nc1cc(Cl)c(OC(F)(F)C(F)F)c(Cl)c1`, the call was inactive.

`CN(C)CCO`: the compound was classed as inactive.

On to `CCCN(CCC)N=O`, for which the compound was classed as inactive.

Consider `CC#Cc1cc(C)nc(Nc2ccccc2)n1`, for which the compound was classed as inactive.

As to `COc1ccc(O)c(C(C)(C)C)c1`, the AC50 was 44.4 nM (active) and the result was inactive.

For the compound `C=CC(N)=O`, the result was inactive.
